According to PubChem BioAssay AID1851 (National Center for Advancing Translational Sciences (NCATS), 2009):
About 5,700 (36%) of roughly 16,000 compounds were called active. About 24% were inconclusive and are not listed. The list shows a part of the results. Values without a mark were called inactive. The call rests on the fitted dose curve; in most records, active means well fitted curve in the direction sought with a large enough effect; inconclusive means small, poorly fitted or top-dose-only effect, or effect the other way; inactive means no such curve, though single readings can be large or run the other way.

Each compound was assayed against Cytochrome P450 1A2 (Homo sapiens) (UniProt P05177) (assay: Cytochrome panel assay with activity outcomes). Details: recombinant CYP, pro-luciferin dealkylation, luminescence, p450-cyp1a2; series mostly up to 57.1 µM; activity, negative = inhibition: at the top concentration.
Cytochrome P450 1A2 (Homo sapiens), sequence (P05177 whole entry, looked up): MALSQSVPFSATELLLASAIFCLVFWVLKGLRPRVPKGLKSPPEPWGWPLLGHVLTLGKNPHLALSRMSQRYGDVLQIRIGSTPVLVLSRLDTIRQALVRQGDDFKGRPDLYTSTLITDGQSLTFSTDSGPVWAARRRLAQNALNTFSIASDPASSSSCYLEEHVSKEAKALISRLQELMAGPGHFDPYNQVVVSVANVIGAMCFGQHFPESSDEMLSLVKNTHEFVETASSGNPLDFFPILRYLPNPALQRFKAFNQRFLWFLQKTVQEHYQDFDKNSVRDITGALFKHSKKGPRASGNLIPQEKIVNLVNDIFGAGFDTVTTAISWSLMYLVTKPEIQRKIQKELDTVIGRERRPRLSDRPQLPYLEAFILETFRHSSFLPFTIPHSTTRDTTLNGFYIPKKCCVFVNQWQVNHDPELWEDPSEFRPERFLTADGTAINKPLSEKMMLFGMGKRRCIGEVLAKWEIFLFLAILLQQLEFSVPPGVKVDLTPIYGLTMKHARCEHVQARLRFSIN
On the % scale 0 is the no-effect control and ±100 the full control effect.

Row | SMILES | activity, negative = inhibition | AC50
1 | Cc1cc(N)n2ncc(-c3ccc(Cl)cc3)c2n1 | – | 1.26 µM (active)
2 | COC(=O)C1=C(CSc2nncn2C)NC(=O)NC1c1ccc(F)cc1 (stereo not given) | -36.1% | –
3 | CCCS(=O)(=O)N1CCCC(C(=O)NCCCN2CCN(c3ccc(F)cc3)CC2)C1 (stereo not given) | -21.1% | –
4 | O=C(O)c1c2ccccc2cc2ccccc12 | – | 0.2 µM (active)
5 | COc1ccc(C(=O)NCC(=O)OCc2cccc(Br)c2)cc1 | – | 6.31 µM (active)
6 | CCc1c(C)sc(NC(=O)OC)c1C(N)=O | – | 8.91 µM (active)
7 | O=C(CCN1CCN(c2ccccc2F)CC1)Nc1ccccc1F | -19.2% | –
8 | O=C(NCCCCc1ccccc1)C1CC(c2ccccc2[N+](=O)[O-])=NO1 (stereo not given) | – | 2.24 µM (active)
9 | CS[C@@H](CC(=O)O)C(=O)O | 6.13% [at 11.4 µM] | –
10 | O=c1onc(-c2cccs2)n1Cc1ccccc1 | – | 2.24 µM (active)
11 | CCCCc1ccc(NC(=S)NCc2cccs2)cc1 | – | 8.91 µM (active)
12 | C[C@H](CO)NC(=O)[C@@H]1C[C@H]1[C@@H](NP(=O)(c1ccccc1)c1ccccc1)c1ccccc1 | -9.59% | –
13 | CC(=O)OC[C@@H]1O[C@H](C/C=N\OC[C@@H](C)[C@H](OCc2ccccc2)C(C)C)C=C[C@@H]1OC(C)=O | -2.33% [at 11.4 µM] | –
14 | O=c1[nH][nH]c(C(F)(F)F)c1C=Nc1cccc(Cl)c1 | – | 12.6 µM (active)
15 | COc1ccc(C(=O)N2CCC3(CCCN(CC(C)C)C3)CC2)cc1 | -16.6% | –
16 | CCNc1ncc2nc(-c3cc(F)cc(F)c3)c(=O)n(CCOC)c2n1 | – | 3.16 µM (active)
17 | C=CCC(C)(NCc1ccccc1)c1ccco1 (stereo not given) | -27.6% | –
18 | Cc1cccc(NC(=O)c2cc(=O)c3ccccc3o2)n1 | – | 2 µM (active)
19 | N[C@@H]1[C@@H]2[C@@H]3C[C@H]4N(CC[C@@]14C(=O)C(=O)O)CC3=CCO[C@@H]2CC(=O)O | -16.1% [at 11.4 µM] | –
20 | c1ccc(Nc2ncncc2-c2ccoc2)cc1 | – | 1 µM (active)
21 | Cc1cccc(CNc2ncncc2-c2cccc(NS(C)(=O)=O)c2)c1 | – | 12.6 µM (active)
22 | O=C(OC(C(=O)NC1CCCC1)c1ccncc1)C1=Cc2ccccc2OC1 (stereo not given) | – | 11.2 µM (active)
23 | CCC(=O)c1ccc(OCC(O)CN2CCCCC2)cc1 (stereo not given) | 9.96% | –
24 | CCCCc1nc(SCC(=O)Nc2ncccn2)n[nH]1 | -22.5% | –

Row | SMILES | activity, negative = inhibition | AC50
25 | COc1ccccc1NC(=O)CN1CCC(C(=O)c2ccc(F)cc2)CC1 | -9.19% | –
26 | COc1ccc(C=O)cc1COc1ccc(C)cc1[N+](=O)[O-] | – | 1.12 µM (active)
27 | Cc1ccc(-c2ccc(=O)n(CC(=O)NCCN(C)C)n2)cc1 | -2.76% | –
28 | CC1(C)CC(=O)C2=C(C1)Oc1nc3ccccc3cc1C2C(C#N)C#N (stereo not given) | – | 22.4 µM (active)
29 | COc1ccccc1Nc1nc(-c2sc(NC(=O)c3ccc([N+](=O)[O-])cc3)nc2C)cs1 | -20.4% | –
30 | COc1cccc(-c2cncnc2NC2CCNCC2)c1 | -19.7% | –
31 | CC(=O)OC[C@@H]1O[C@@H](O/N=C2/C[C@@H](O)[C@@H](O)[C@@H]3[C@@H]4C(=O)N([C@@H](C)c5ccccc5)C(=O)[C@H]4CC[C@@H]23)[C@H](OC(C)=O)[C@H](OC(C)=O)[C@@H]1OC(C)=O | 4.64% [at 11.4 µM] | –
32 | Cc1[nH]c2ccccc2c1-c1cc(-c2cc(-c3c(C)[nH]c4ccccc34)on2)no1 | – | 0.398 µM (active)
33 | Cn1c(=O)c(-c2ccc(F)cc2)nc2cnc(N3CCOCC3)nc21 | – | 2.51 µM (active)
34 | CCOc1ccc(C(C)=O)cc1N1C(=O)C2C(C1=O)C1C=CC2C12CC2 (stereo not given) | -21.9% | –
35 | Cn1c(=O)c(-c2ccc(Cl)cc2)nc2cnc(N3CCOCC3)nc21 | – | 2.51 µM (active)
36 | C=CC[C@@H]1C=C[C@H](Oc2ccc(C)cc2)[C@H](COC(=O)NCc2cccc3ccccc23)O1 | -8.02% [at 11.4 µM] | –
37 | CN(C)c1ccc(-c2nccc(Nc3ccc(F)cc3)n2)cc1 | – | 0.501 µM (active)
38 | O=c1cc(N2CCC(Cc3ccccc3)CC2)[nH]c(=O)n1C1CCCCC1 | -3.97% | –
39 | NCCSC[C@H](N)C(=O)O | -0.987% [at 11.4 µM] | –
40 | Cc1ccc(OCCCC(=O)NCc2ccco2)cc1 | – | 14.1 µM (active)
41 | O=C(CN1CCc2ccccc21)NC(=O)NCc1ccco1 | – | 6.31 µM (active)
42 | O=S(=O)(O)C1CCNCC1 | 7.71% | –
43 | C=CCn1c(SCC)nc2sc3c(c2c1=O)CCc1ccccc1-3 | – | 1.78 µM (active)
44 | Cc1ccc(S(=O)(=O)N(C)CC(=O)O/N=C(\N)c2ccccn2)cc1 | -5.85% | –
45 | Cc1ccccc1NC(=S)NN1CCN(C)CC1 | -4.46% | –
46 | N[C@@H](Cc1ccnnc1)C(=O)O | -10.6% [at 2.29 µM] | –
47 | CCC(=O)OCN1C(=O)C=CC1=O | – | 3.16 µM (active)
48 | COCCCN1C(=O)C(=O)/C(=C(/O)c2ccc(OC)cc2C)C1c1cccnc1 (stereo not given) | 3% | –

Row | SMILES | activity, negative = inhibition | AC50
49 | C[C@]1(c2ccccc2)O[C@@H]2C[C@@H]3[C@@H]4CCC5=CC(=O)C=C[C@@]5(C)[C@]4(F)[C@H](O)C[C@]3(C)[C@@]2(C(=O)CO)O1 | -16.4% [at 2.29 µM] | –
50 | O=C(c1ccncc1)N1CCC2(CCN(Cc3ccccc3)CC2)CC1 | 6.61% | –
51 | CN(C(=O)CN(CCO)CC(=O)N(C)C(C)(C)Cc1ccccc1)C(C)(C)Cc1ccccc1 | – | inactive
52 | O=C(Nc1ccc(-c2nc3ccccc3o2)cc1)c1ccc(N2CCOCC2)c([N+](=O)[O-])c1 | -22.7% | –
53 | CN1CCN(c2ncc3nc(CCc4ccccc4)c(=O)n(C)c3n2)CC1 | – | 12.6 µM (active)
54 | CC(=O)N1CCC2(CC1)CCN(c1ccncc1)CC2 | -6.29% | –
55 | CC[C@@]12CCCN3CCc4c(n(c5ccccc45)C(=O)C1)[C@H]32 | -9.85% [at 2.29 µM] | –
56 | CCCC[C@@H]1C[C@H]1C(NC(=O)c1cccs1)c1ccc(C(F)(F)F)cc1 (stereo not given in full) | – | 2 µM (active)
57 | Nc1nc(Cl)nc2c1ncn2[C@@H]1O[C@@H](COP(=O)(O)OP(=O)(O)OP(=O)(O)O)[C@@H](O)[C@H]1O | -0.464% | –
58 | O=C(c1csnn1)N1CCC2(CCN(Cc3ccccc3)CC2)CC1 | 4.19% | –
59 | CCCCC(=O)Nc1nnc(SCC(=O)NC2CCCC2)s1 | -12.6% | –
60 | Cc1ccc(-n2c(SCc3ccc([N+](=O)[O-])cc3)nc3ccccc3c2=O)cc1 | 0.364% | –
61 | CCN(CC)CCCCCCCCOC(=O)c1cc(OC)c(OC)c(OC)c1 | -7.41% | –
62 | O=C(CNc1cccc(Cl)c1)c1ccc(Cl)cc1 | – | 3.16 µM (active)
63 | CO[C@@H]1COC(=O)[C@H](CCSC)NC(=O)C/C=C\[C@@H](C)COC(=O)[C@@H]2CCCN2C(=O)C/C=C\[C@H]1C | 7.24% [at 11.4 µM] | –
64 | COC(=O)[C@@]1(Cc2ccc(F)cc2)[C@@H]2C(=CC(=O)[C@H]2CC(=O)C(=O)N2CCCC2)CN1C(=O)c1ccccc1 | -6.64% | –
65 | CC(=O)N(C)c1nnc(-c2cnccn2)s1 | – | 6.31 µM (active)
66 | COc1ncc2nc(-c3cccs3)c(=O)n(CCc3ccccc3)c2n1 | – | 1.26 µM (active)
67 | O=C(Nc1cccc(F)c1)N1CC2(CCN(S(=O)(=O)c3ccccc3)CC2)C1 | -28.7% | –
68 | COC(=O)c1cc2c(ccn2-c2ccc(F)cc2)n1C(C)C | – | 1 µM (active)
69 | Cc1ccc(CNC(=O)COC(=O)c2cnccn2)cc1 | – | 10 µM (active)
70 | CCOC(=O)C1CCCN(C(=O)CSCc2ccccc2)C1 (stereo not given) | -15.5% | –
71 | CCN1C(=O)[C@H]2[C@H]3[C@H](O)[C@H](O)C/C(=N/O[C@@H]4O[C@@H](COC(C)=O)[C@@H](OC(C)=O)[C@@H](OC(C)=O)[C@H]4OC(C)=O)[C@H]3CC[C@@H]2C1=O | -5.44% [at 11.4 µM] | –
72 | COc1ccc(CNc2ccnc(-c3ccccc3C(F)(F)F)n2)c(OC)c1 | – | 15.8 µM (active)

Row | SMILES | activity, negative = inhibition | AC50
73 | CC(C)CC(=O)N1CCC(O)(CS(=O)(=O)Cc2ccc(Cl)cc2)CC1 | 11% | –
74 | NC(=O)N[C@H]1NC(=O)NC1=O | -5.86% [at 25.6 µM] | –
75 | CCN(CC)S(=O)(=O)c1cc(C(=O)Nc2ccccc2C(=O)O)ccc1OC | – | 15.8 µM (active)
76 | C[C@@H](c1ccccc1)N1C(=O)[C@H]2[C@@H]3[C@H](O)C=CC(=O)[C@H]3CC[C@H]2C1=O | -9.41% [at 11.4 µM] | –
77 | Cc1cccc(C(=O)N2CCN(c3ccc([N+](=O)[O-])c(NCc4ccco4)c3)CC2)c1 | -10.7% | –
78 | O=C(O)C1CCN(c2ncnc3ccc(-c4ccccc4C(F)(F)F)cc23)CC1 | -19.1% | –
79 | CCNc1ncc2nc(-c3cn(C)c4ccccc34)c(=O)n(C)c2n1 | – | 0.1 µM (active)
80 | COC(=O)[C@@]1(Cc2ccccc2)[C@H]2c3cc(C(=O)N4CCCC4)n(CC4CC4)c3C[C@H]2CN1C(=O)c1ccccc1 | -17.5% | –
81 | CCOc1ccc(-c2cc(CCCC(=O)NCCc3ccc(OC)c(OC)c3OC)no2)cc1 | – | 0.0631 µM (active)
82 | CCc1c(C)c(C#N)c2nc3ccccc3n2c1N1CCN(c2cc(C)ccn2)CC1 | -11% | –
83 | O=C(NCc1ccccc1)c1onc(CSc2ccc(F)cc2)c1C(=O)NCCCN1CCOCC1 | -21.4% | –
84 | Oc1cccc2ccc(SSc3ccc4cccc(O)c4n3)nc12 | – | 3.16 µM (active)
85 | N#CCCn1c(=O)c(-c2cccs2)nc2cnc(Oc3cccc(Cl)c3)nc21 | – | 3.16 µM (active)
86 | C#CCCCO/N=C1/[C@H]2O[C@@H]2[C@@H](O)[C@H]2[C@H]1CCn1c(=O)n(Cc3cc4c(cc3Cl)OCO4)c(=O)n12 | 1.39% [at 11.4 µM] | –
87 | CS(=O)(=O)c1ccc(Cn2c3c(c4cc(F)cc(F)c42)CCC[C@H]3CC(=O)O)cc1 | 5.15% | –
88 | O=C1N=C(N2CCOCC2)S/C1=C/c1cccs1 | – | 5.62 µM (active)
89 | CC[C@@H]1OC(=O)[C@H](C)[C@H](O[C@@H]2C[C@](C)(OC)[C@H](O)[C@H](C)O2)[C@H](C)[C@H](O[C@@H]2O[C@@H](C)C[C@@H](N(C)C)[C@@H]2O)[C@](C)(O)C[C@H](C)C(=NOCOCCOC)[C@H](C)[C@H](O)[C@]1(C)O | -3% [at 25.6 µM] | –
90 | COc1ncc2ncc(=O)n(C3CC3)c2n1 | – | 10 µM (active)
91 | COCC(=O)N1CCC2(CC1)CCN(C(=O)Nc1cccc(C#N)c1)CC2 | -10.7% | –
92 | COc1ccc(-n2ccnc2SCC(=O)Nc2ccc(OC)cc2OC)cc1 | – | 6.31 µM (active)
93 | Cc1ccc(S(=O)(=O)NCCSc2nnnn2C)cc1 | -4.13% | –
94 | Cc1ccc(CCN2CC(C(=O)NC3CCCC3)CC2=O)cc1 (stereo not given) | -27.7% | –
95 | CCOC(=O)c1cnc2cc(-c3ccc(C)cc3)nn2c1-c1ccccc1 | – | 2.24 µM (active)
